Compound activity (PubChem BioAssay)
Only some compounds are listed: those with a hit (about 3.4% of all), similar ones and a draw of the others.
Tau fluor cs: counter-screen for tau fibril formation inhibitors; tau K18 P301L Alexa594 fluorescence, heparin fibrillization; Potency, µM (top dose mostly 57.7 µM), for inactives: at the top dose activity change, negative = decrease; 280,000 compounds, 0.93% hits; AID 1463; further: nearly all actives have a fitted effect of over 55% in size
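Human K18 P301L tau (15 uM unlabeled plus 0.24 uM Alexa 594-labeled, final) in 100 mM sodium acetate pH 7 was mixed with compound and 20 uM heparin and incubated 6 hr at 37 C.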
Tau ThT inhib: inhibitors of human tau fibril formation, thioflavin T binding; recombinant tau K18 P301L (four-repeat tau fragment), heparin-induced fibrillization, ThT fluorescence; 270,000 compounds, 2.1% hits; P10636; AID 1460; Potency, µM (doses to about 57.4 µM), for inactives: at the highest dose activity, negative = inhibition, hits mostly inhibitors; further: nearly all actives have a fitted effect of over 55% in size
Target sequence (P10636 561-689 P618L limits assumed): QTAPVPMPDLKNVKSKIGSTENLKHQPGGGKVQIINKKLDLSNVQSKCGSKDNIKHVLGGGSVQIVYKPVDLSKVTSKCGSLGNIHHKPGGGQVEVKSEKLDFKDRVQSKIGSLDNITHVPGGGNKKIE
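K18 P301L tau (15 uM + 0.24 uM Alexa 594-tagged), heparin 20 uM, NaOAc pH 7, 6 h 37 C; ThT 30 uM, 1 h RT, ex 450/em 510 nm.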
KDM4E inh: blocks human JMJD2E demethylase activity; B2RXH2; JMJD2E catalytic domain, FDH-coupled NADH fluorescence (FDH is formaldehyde dehydrogenase); Potency, µM (doses to about 57.1 µM), inactives show top-dose activity change, negative = inhibition, usual class: inhibitors; 230,000 compounds, 1.6% hits; active means well fitted inhibition curve with a large enough effect, not every such curve was filed as active; inconclusive means small, poorly fitted or top-dose-only effect, or another doubt; inactive means no such curve, though single readings can be large or run the other way;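 further: 0% = wells with enzyme and -100% = buffer wells without enzyme; nearly all actives have a fitted effect of over 50% in size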
Target sequence (B2RXH2 1-337 limits assumed): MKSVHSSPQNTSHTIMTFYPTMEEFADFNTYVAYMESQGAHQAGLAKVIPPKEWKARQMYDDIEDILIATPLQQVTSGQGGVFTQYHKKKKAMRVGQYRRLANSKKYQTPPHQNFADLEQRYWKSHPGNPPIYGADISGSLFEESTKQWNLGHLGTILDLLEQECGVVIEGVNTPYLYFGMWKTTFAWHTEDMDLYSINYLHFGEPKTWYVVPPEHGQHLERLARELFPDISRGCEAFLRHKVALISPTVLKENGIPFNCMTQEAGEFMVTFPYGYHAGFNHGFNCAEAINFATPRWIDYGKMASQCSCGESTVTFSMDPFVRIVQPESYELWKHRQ
RGS12 GoLoco inh: blocks human Gai1 binding to RGS12 GoLoco peptide, red readout. P63096. Gai1:RGS12 GoLoco peptide FP, rhodamine, 10 min. Potency, µM (highest dose often 61.6 µM), without a hit: at the top dose activity, negative = inhibition, usual class: inhibitors. 230,000 compounds, 0.44% hits; active means well fitted inhibition curve with a large enough effect, not every such curve was filed as active; inactive means no such curve, though single readings can be large or run the other way; further: nearly all actives have a fitted effect of over 30% in size
Tau fibril FP: tau fibrillization inhibition (FP); Potency, µM (doses to about 57.7 µM), inactives show top-dose activity, negative = inhibition, usual class: inhibitors; 280,000 compounds, 0.39% hits; K18 P301L tau heparin fibrillization, Alexa594 FP, 6 h; P10636; further: nearly all actives have a fitted effect of over 55% in size
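Compound effects on tau fibrillization are measured by Alexa 594 fluorescence polarization (ex 555, em 632 nm). K18 P301L tau is used at 15 uM with 0.24 uM labeled tracer, and 20 uM heparin induces aggregation over 6 hr at 37 C.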
* marks the source's active call; other numbers are inactive results; ? = inconclusive; . = no result given; [ ] = dose if it differs, or a comment. Unless noted, the call rests on the fitted dose curve; in most records, active means well fitted curve in the direction sought with a large enough effect; inconclusive means small, poorly fitted or top-dose-only effect, or another doubt; inactive means no such curve, though single readings can be large; an effect the other way counts as inactive or inconclusive. Unless noted, on the % scale 0 is the no-effect control and ±100 the full control effect; potency means the concentration at half of the fitted maximal effect.

SMILES | Tau fluor cs | Tau ThT inhib | KDM4E inh | RGS12 GoLoco inh | Tau fibril FP
O=C(O)CCCCCn1c(SCC(=O)c2ccc(O)c(O)c2)nc2ccsc2c1=O | -16.3% | ? | 10µM* | 12.7% | 0.1%
CCN(c1ccc(C)cc1C)S(=O)(=O)c1nnc(NC(=O)c2ccccc2OC)s1 | -3.2% | -9.7% | . | . | 1.6%
COc1ccc(-c2nc3n(n2)C(c2ccc(OC)cc2)C(C(=O)Nc2cccnc2)=C(C)N3)cc1 (centres undefined) | -26.8% | -15.9% | . | . | 8.0%
CC(=O)c1ccc(NC(=O)CCCc2nc(-c3cccc(C)c3)no2)cc1 | -14.9% | 4.9% | . | . | -2.9%
COc1ccccc1N1C(=N)S/C(=C\c2ccc(-c3ccccc3C(=O)O)o2)C1=O | -3.6% | ? | -2.1% | 56.9% | 7.9%
CCOC(=O)c1ccc(CN(Cc2ccccc2)S(=O)(=O)c2ccc(C)cc2)cc1 | -2.0% | 9.9% | . | . | -3.2%
Cc1nn(-c2cccc(Cl)c2)c2c1C(c1ccncc1)C(C#N)=C(N)O2 (centres undefined) | ? | ? | ? | -8.8% | -3.6%
O=C(O)c1ccc2nc(-c3ccco3)c(-c3ccco3)nc2c1 | ? | 7.94µM* | 1.5% | -21.1% | 10µM*
COCCn1c(CCC(=O)Nc2ccc(OC)c(OC)c2)nc2cccnc21 | -3.3% | 3.0% | . | . | -4.9%
Cc1ccc(/C=C2\SC(=S)N(CCCC(=O)Nc3ccc(O)cc3)C2=O)cc1 | ? | ? | 3.8% | 1.7% | -4.9%
O=S(=O)(c1ccccc1)c1nnn2c1nc(Nc1ccccc1)c1cc(Cl)ccc12 | -10.8% | 10.5% | . | . | ?
Cc1nn(-c2ccccc2)c2c1C(c1ccco1)C(C#N)=C(N)O2 (centres undefined) | -24.9% | ? | 14.1µM* | 14.1% | -6.8%
CC(=O)OCCNc1cc(SCc2ccco2)c2nonc2c1[N+](=O)[O-] | 7.94µM*[quencher] | 7.08µM* | ? | -18.2% | ?
O=C(N/N=C/C=C/c1cccc([N+](=O)[O-])c1)C(O)c1ccccc1 (centres undefined) | -12.9% | -17.8% | 2.5% | -0.2% | -2.8%
COc1ccccc1N1CCN(C(=O)Cn2c(=O)nc(-c3ccccc3)c3cc(Cl)ccc32)CC1 | 1.6% | -7.5% | . | . | 3.1%
Oc1ccc(/C=N/NC(=S)Nc2cccnc2)c(O)c1O | 11.2µM*[quencher] | 1.58µM* | 2.24µM* | -14.7% | 2µM*
COc1ccc2c(c1)C(=NO)c1cc(OC)ccc1-2 | ? | 0.708µM* | 6.7% | 1.4% | -0.3%
O=[N+]([O-])c1ccc(N2N=C(c3ccco3)CC2c2ccccc2)cc1 (centres undefined) | ? | 8.91µM* | -4.4% | 60.4% | ?
CC(C)c1ccc2c(c1)C1(NN=C(c3ccccc3)S1)C(=O)N2 (centres undefined) | ? | 25.1µM* | -29.5% | 14.4% | 13.7%
Oc1ccccc1/C=N/NC(=S)NC1CC2CC1C1C=CCC21 (centres undefined) | 12.6µM*[quencher] | -10.8% | 15.8µM* | 9.2% | -12.9%
CCCOc1ccc(Br)cc1-c1cc(-c2ccc(Cl)cc2)[nH]c1-c1ccncc1 | 7.94µM*[quencher] | -12.7% | ? | -5.5% | ?
CN=c1nc(-c2ccccc2)n(-c2ccccc2)s1 | -16.2% | 22.4µM* | 3.16µM* | 5.01µM* | ?
CCc1cnc2c(c1SCC(=O)c1ccc(OC)cc1)c(=O)n(C)c(=O)n2C | -9.9% | ? | . | . | 2.3%
Cc1cccc(NC(=O)CSc2cn(CC(=O)N3CCOCC3)c3ccccc23)c1C | -10.2% | -12.9% | . | . | -9.6%
Cc1cc(C(=O)N/N=C/c2ccc([N+](=O)[O-])s2)n[nH]1 | -21.1% | ? | -8.6% | -2.2% | -8.9%
SMILES | Tau fluor cs | Tau ThT inhib | KDM4E inh | RGS12 GoLoco inh | Tau fibril FP
Cc1[nH][nH]c(=O)c1C(c1ccc(-c2ccc(Cl)cc2Cl)o1)c1c(C)[nH][nH]c1=O | -28.1% | 11.2µM* | 8.4% | -12.8% | ?
O=C(N/N=C/c1ccccc1O)C1SCCCS1 | 2.9% | 6.2% | 28.2µM* | -2.6% | -5.7%
COc1ccc(N=C2NC(=O)/C(=C\C=C\c3ccco3)S2)cc1 | ? | 8.91µM* | ? | 23.4% | ?
CCOC(=O)c1cc(NC(=O)Nc2ccc(Br)cc2)c(C)nc1C | ? | 10.7% | 3.9% | 7.8% | 17.8µM*
O=C(Nc1ccc(Nc2ccncc2)cc1)c1ccc(Nc2ccnc3ccc([N+](=O)[O-])cc23)cc1[N+](=O)[O-] | 11.2µM*[quencher] | ? | ? | 36.4% | -3.0%
CNc1ccc(/C=C/C(=O)c2cccc3ccccc23)cc1[N+](=O)[O-] | -23.8% | 6.31µM* | 0.7% | 8.7% | 8.1%
CC(=O)NC1CCCN(O)C(=O)/C=C(\C)CCOC(=O)C(NC(C)=O)CCCN(O)C(=O)/C=C(\C)CCOC(=O)C(NC(C)=O)CCCN(O)C(=O)/C=C(\C)CCOC1=O (centres undefined) | -6.7% | -13.0% | 7.94µM* | -6.3% | -3.0%
O=C(c1cc(F)cc(F)c1)N1CCC(c2nc(-c3ccc(S(=O)(=O)N4CCCC4)cc3)no2)CC1 | -11.3% | -7.8% | . | . | 3.4%
Cc1ccc(S(=O)(=O)Nc2cc3c(cc2NCc2ccccc2)n(C)c(=O)n3C)c(C)c1 | ? | 17.8µM* | . | . | ?
COc1ccc(NCc2ccc([N+](=O)[O-])s2)c(OC)c1 | ? | ? | 10µM* | 3.8% | ?
COc1ccc(NC(=O)c2cc3c(=O)n(Cc4cccnc4)ccc3nc2C)c(OC)c1 | -8.9% | -6.8% | . | . | 5.4%
NC1(C(=O)O)CCc2cc(P(=O)(O)O)ccc21 (centres undefined) | 3.0% | 2.8% | . | 5.8% | 4.9%
CC(=C1C(=O)c2ccccc2C1=O)N1CCN(Cc2ccccc2)CC1 | -25.7% | ? | -1.6% | -8.2% | -5.8%
COc1ccc2nc(S(=O)Cc3ncc(C)c(OC)c3C)[nH]c2c1 (centres undefined) | -24.5% | 31.6µM* | 25.1µM* | -33.7% | ?
CCOc1ccc(CCNC(=O)c2ccc3[nH]c(C)c(C)c3c2)cc1 | 25.1µM*[quencher] | ? | . | . | 15.7%
CC(=O)OCCCNc1cc(Sc2ccc(C)cc2)c2nonc2c1[N+](=O)[O-] | ? | ? | 5.7% | -19.6% | -7.6%
CN(C)c1ccc(C(=O)Nc2ccc(O)c3c(=O)cc(-c4ccccc4Cl)oc23)cc1 | -17.9% | -13.2% | ? | 4.9% | 8.4%
O=C(/C(=C/O)N=Nc1ccccc1)c1ccc(Cl)cc1 | -25.1% | ? | -0.9% | -3.7% | -8.3%
COc1cc(C2c3c(-c4ccccc4O)n[nH]c3C(=O)N2Cc2ccco2)ccc1OCC(C)C (centres undefined) | ? | -2.8% | . | . | ?
CCN(CC)c1ccc(N=Cc2ccccc2[N+](=O)[O-])cc1 | ? | 14.1µM* | 5.01µM* | 7.7% | ?
